Experimental data taken from PubChem BioAssay (NCATS).
Records with an inconclusive call do not appear. Active and inactive are the calls of the source. Calls follow the shape of the dose curve; as a rule, active = well fitted curve in the direction sought with a large enough effect; inconclusive = small, poorly fitted or top-dose-only effect, or another doubt; inactive = no such curve, though single readings can be large; an effect the other way counts as inactive or inconclusive.

Assays:
[1] = qHTS Assay for Identification of Small Molecule Agonists for Thrombopoietin (TPO) Signaling Pathway (AID 917); conditions: TPO signaling pathway reporter cells, agonist qHTS, stimulated with TPO at its EC50; series mostly up to 38.5 µM
Procedure, shortened: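 Reporter: GpIIb promoter–luciferase in murine Ba/F3 expressing human TPO receptor. Pre-starved of IL-3 overnight; compounds with 26 pM TPO, 24 hrs, 37 C/5% CO2; luminescence read.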

[2] = S16 Schwann cell PMP22 intronic element firefly luciferase assay (AID 624032); conditions: S16 rat Schwann cells, PMP22 element FLuc, 24 h; series mostly up to 25.7 µM; also: nearly all actives have a fitted effect of over 30% in size; also: potency is read from the fitted curve at half-maximal effect
Procedure, shortened: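 Rat S16 Schwann cells stably carrying firefly luciferase driven by a PMP22 intronic element, in 10% FBS, treated 24 h at 37 C. ONE-Glo luminescence normalized to PTC124 control and DMSO (0%); curves classed by r2, magnitude and activity.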

ATS95 = test: qHTS profiling for inhibitors of Plasmodium falciparum proliferation (AID 504749); also: nearly all actives have a fitted effect of over 60% in size; also: potency is read from the fitted curve at half-maximal effect; conditions: P. falciparum in erythrocytes, SYBR Green DNA, 72 h; series mostly up to 12.8 µM
Procedure, shortened: (§1)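 P. falciparum-infected erythrocytes (0.3% parasitemia, 2.5% hematocrit) incubated with compound 72 h at 37 C, 5% CO2. Parasite DNA detected by SYBR Green after lysis, overnight at room temperature; normalised to 0.29 uM artemisinin and DMSO.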

C2A = test: as above; conditions: P. falciparum in erythrocytes, SYBR Green DNA, 72 h; series mostly up to 12.8 µM
Procedure, shortened: as §1

CP237 = test: as above; conditions: P. falciparum in erythrocytes, SYBR Green DNA, 72 h; series mostly up to 12.8 µM
Procedure, shortened: as §1

CP269 = test: as above; conditions: P. falciparum in erythrocytes, SYBR Green DNA, 72 h; series mostly up to 12.8 µM
Procedure, shortened: as §1

CP286 = test: as above; conditions: P. falciparum in erythrocytes, SYBR Green DNA, 72 h; series mostly up to 12.8 µM
Procedure, shortened: as §1

CP291 = test: as above; conditions: P. falciparum in erythrocytes, SYBR Green DNA, 72 h; series mostly up to 12.8 µM
Procedure, shortened: as §1

CP305 = test: as above; conditions: P. falciparum in erythrocytes, SYBR Green DNA, 72 h; series mostly up to 12.8 µM
Procedure, shortened: as §1

CP335 = test: as above; conditions: P. falciparum in erythrocytes, SYBR Green DNA, 72 h; series mostly up to 12.8 µM
Procedure, shortened: as §1

DFO2036 = test: as above; conditions: P. falciparum in erythrocytes, SYBR Green DNA, 72 h; series mostly up to 12.8 µM
Procedure, shortened: as §1

DIV30 = test: as above; conditions: P. falciparum in erythrocytes, SYBR Green DNA, 72 h; series mostly up to 12.8 µM
Procedure, shortened: as §1

ECU = test: as above; conditions: P. falciparum in erythrocytes, SYBR Green DNA, 72 h; series mostly up to 12.8 µM
Procedure, shortened: as §1

P93_24 = test: as above; conditions: P. falciparum in erythrocytes, SYBR Green DNA, 72 h; series mostly up to 12.8 µM
Procedure, shortened: as §1

P94_40 = test: as above; conditions: P. falciparum in erythrocytes, SYBR Green DNA, 72 h; series mostly up to 12.8 µM
Procedure, shortened: as §1

PC26 = test: as above; conditions: P. falciparum in erythrocytes, SYBR Green DNA, 72 h; series mostly up to 12.8 µM
Procedure, shortened: as §1

TAB165 = test: as above; conditions: P. falciparum in erythrocytes, SYBR Green DNA, 72 h; series mostly up to 12.8 µM
Procedure, shortened: as §1

CP217 = test: as above; conditions: P. falciparum in erythrocytes, SYBR Green DNA, 72 h; series mostly up to 12.8 µM
Procedure, shortened: as §1

CP252 = test: as above; conditions: P. falciparum in erythrocytes, SYBR Green DNA, 72 h; series mostly up to 12.8 µM
Procedure, shortened: as §1

CP215 = test: as above; conditions: P. falciparum in erythrocytes, SYBR Green DNA, 72 h; series mostly up to 28.7 µM
Procedure, shortened: as §1

Measured: Potency

CC(=O)O[C@]1(C(C)=O)CC[C@@H]2[C@@H]3C=C(Cl)C4=CC(=O)[C@H]5C[C@@H]5[C@]4(C)[C@H]3CC[C@]21C
inactive: [1]

CCN(CC)CCC[C@H](C)Nc1ccnc2cc(Cl)ccc12
inactive: [1] | [2]
active: ATS95 10 µM | C2A 3.55 µM | CP237 4.47 µM | CP269 9.53 µM | CP286 3.16 µM | CP291 3.38 µM | CP305 2.69 µM | CP335 12 µM | DFO2036 3.98 µM | DIV30 6.75 µM | ECU 2.24 µM | P93_24 2.82 µM | P94_40 5.01 µM | PC26 4.78 µM | TAB165 5.62 µM

C[C@@H](C[N+](C)(C)C)OC(N)=O
inactive: [1]

CC(=O)O[C@@H](C)C[N+](C)(C)C
not listed: ATS95 | P94_40 | CP215
inactive: all other assays above

CN(C)CCO[C@](C)(c1ccccc1)c1ccccn1
inactive: [1]

CN1[C@@H](CC(=O)c2ccccc2)CCC[C@@H]1C[C@@H](O)c1ccccc1
inactive: [1]

CC(=O)Nc1c(I)c(C(=O)N[C@H]2[C@@H](O)[C@H](O)[C@H](CO)O[C@@H]2O)c(I)c(N(C)C(C)=O)c1I
not listed: [1]
inactive: all other assays above

CN(N=O)C(=O)N[C@H]1[C@@H](O)[C@H](O)[C@H](CO)O[C@@H]1O
not listed: [1]
inactive: all other assays above

CC(C)COC[C@H](CN(Cc1ccccc1)c1ccccc1)N1CCCC1
inactive: [1]

O=c1[nH]c(=O)n([C@@H]2C[C@H](O)[C@H](CO)O2)cc1I
active: [2] 2.45 µM
not listed: [1]
inactive: all other assays above

CN1Cc2c(N)cccc2[C@H](c2ccccc2)C1
inactive: [1]

C=CCc1ccccc1OC[C@H](O)CNC(C)C
inactive: [1]

CC(C)(O/N=C(\C(=O)N[C@@H]1C(=O)N2C(C(=O)[O-])=C(C[n+]3ccccc3)CS[C@@H]12)c1csc(N)n1)C(=O)O
not listed: [1]
inactive: all other assays above

CC(C)(Oc1ccc([C@@H]2CC2(Cl)Cl)cc1)C(=O)O
inactive: [1]

C[C@@H](CN(C)C)CN1c2ccccc2CCc2ccccc21
not listed: [1] | CP237 | CP269 | DIV30 | P93_24 | P94_40 | PC26 | CP215
inactive: all other assays above

C[C@H](NCCc1ccc(O)cc1)[C@@H](O)c1ccc(O)cc1
not listed: [2]
inactive: all other assays above

O[C@@](CCN1CCCCC1)(c1ccccc1)C1CCCCC1
inactive: [1]

COCCc1ccc(OC[C@H](O)CNC(C)C)cc1
inactive: all assays above

C[n+]1ccccc1/C=N\O
not listed: [1]
inactive: all other assays above

COc1c(O)cc2c(c1O)[C@@H]1O[C@@H](CO)[C@@H](O)[C@@H](O)[C@@H]1OC2=O
not listed: [1]
inactive: all other assays above

CN[C@@H](CC(C)C)C(=O)N[C@@H]1C(=O)N[C@H](CC(N)=O)C(=O)N[C@@H]2C(=O)N[C@H]3C(=O)N[C@H](C(=O)N[C@H](C(=O)O)c4cc(O)cc(O)c4-c4cc3ccc4O)[C@H](O)c3ccc(c(Cl)c3)Oc3cc2cc(c3O[C@H]2O[C@@H](CO)[C@@H](O)[C@@H](O)[C@@H]2O[C@@H]2C[C@](C)(N)[C@H](O)[C@H](C)O2)Oc2ccc(cc2Cl)[C@@H]1O
not listed: [1]
inactive: all other assays above

C[C@@H](C(=O)O)c1ccc(C(=O)c2cccs2)cc1
not listed: [1]
inactive: all other assays above

CCN1CCC[C@@H]1CNC(=O)c1cc(S(N)(=O)=O)ccc1OC
inactive: [1]

CC(C)NC[C@H](O)c1cc(O)cc(O)c1
not listed: [2]
inactive: all other assays above

NC(=O)OC[C@H](O)COc1ccc(Cl)cc1
not listed: [1]
inactive: all other assays above

CN(C)[C@@H]1C(=O)C(C(N)=O)=C(O)[C@]2(O)C(=O)C3=C(O)c4c(O)ccc(Cl)c4[C@H](O)[C@H]3C[C@@H]12
not listed: ATS95 | CP237 | CP286 | CP335 | DFO2036 | ECU | P93_24 | TAB165
inactive: all other assays above

CN[C@@H]1[C@H](O[C@@H]2O[C@H](CO)[C@@H](N)[C@H](O)[C@@H]2O)O[C@H]2C[C@@H](N)[C@@H](O[C@H]3[C@@H](O)[C@H](O)[C@H](N)C[C@@H]3N)O[C@H]2[C@H]1O
not listed: [1]
inactive: all other assays above

O=C(O)/C=C\c1ccc(Cn2ccnc2)cc1
not listed: [1] | CP269
inactive: all other assays above

C/C=C\C(=O)N(CC)c1ccccc1C
not listed: [1]
inactive: all other assays above

O=c1[nH]cnc2c1ncn2C1OC(CO)C(O)C1O (stereo unspecified)
not listed: [1]
inactive: all other assays above

CO/N=C(/C(=O)NC1C(=O)N2C(C(=O)O)=C(CSc3nc(=O)c(O)nn3C)CSC12)c1csc(N)n1 (stereo unspecified)
not listed: [1]
inactive: all other assays above
